# Laboratory results taken from PubChem BioAssay AID623923 (Vanderbilt Specialized Chemistry Center, 2012).
# Activity calls are given as the source filed them. The rule behind the calls is not given here.
# Experiment: PubChem AID 623923
# Settings: Ricerca radioligand binding panel, % inhibition, at 10 µM, stronger effect = higher value
smiles,measurement,setting,value
COc1ccc(C)c2sc(NC(=O)c3ccncc3)nc12,inhibition,5-HT2B binding,70%
same,inhibition,DAT transporter binding,13%
same,inhibition,GABA-A muscimol site binding,47%
same,inhibition,NET transporter binding,18%
same,inhibition,PAF receptor binding,34%
same,inhibition,adenosine A2A binding,100%
same,inhibition,adenosine A3 binding,99%
same,"inhibition of radioligand binding, adenosine A1",,91% (active)
same,inhibition,hERG binding,13%
same,inhibition,muscarinic M1 binding,-3%
same,inhibition,muscarinic M2 binding,-2%
same,inhibition,muscarinic M3 binding,3%
same,inhibition,sigma 1 binding,39%
